# According to PubChem BioAssay AID1159580 (chemical genetic matrix, 2015):
# About 2,000 (36%) of roughly 5,500 compounds were called active. Roughly 18% stayed inconclusive and do not appear here. The list shows a part of the results. Unmarked numbers belong to inactive results. Rule as the data show it: active = normalized growth mostly below about 0.91 (no sharp cut-off); inconclusive = no clear call, values can overlap the other calls; inactive = mostly above about 0.92.
# Experiment: chemical genetic growth profiling, strain panel (AID 1159580);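 also: tested at 20 µM; growth read once vehicle control cultures reached saturation at 30 °C; 1 = growth at the plate median or of vehicle wells; lower values mean less growth of the strain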
# Conditions: S. cerevisiae deletion strains, growth OD
# [1] = locus YDL101C, strain DUN1, active compounds read low
# [2] = locus YHR030C, strain SLT2, active compounds read low
# [3] = locus YAL013W, strain DEP1, active compounds read low
# [4] = locus YBR229C, strain ROT2, active compounds read low
# [5] = locus YDL134C, strain PPH21, active compounds read low
# [6] = locus YDR150W, strain NUM1, active compounds read low
# [7] = locus YEL061C, strain CIN8, active compounds read low
# [8] = locus YGR078C, strain PAC10, active compounds read low
# [9] = locus YGR229C, strain SMI1, active compounds read low
# [10] = locus YHR087W, strain rtc3, active compounds read low
# [11] = locus YJL187C, strain SWE1, active compounds read low
# [12] = locus YJR043C, strain POL32, active compounds read low
# [13] = locus YJR075W, strain HOC1, active compounds read low
# [14] = locus YKL190W, strain CNB1, active compounds read low
# [15] = locus YLR039C, strain RIC1, active compounds read low
# [16] = locus YLR058C, strain SHM2 (second series), active compounds read low
# [17] = locus YLR085C, strain ARP6, active compounds read low
# [18] = locus YLR262C, strain YPT6, active compounds read low
# [19] = locus YML094W, strain GIM5, active compounds read low
# [20] = locus YMR219W, strain ESC1, active compounds read low
# [21] = locus YMR263W, strain SAP30, active compounds read low
# [22] = locus YNL153C, strain GIM3, active compounds read low
# [23] = locus YNL298W, strain CLA4 (second series), active compounds read low
# [24] = locus YNL322C, strain KRE1, active compounds read low
# [25] = locus YNR030W, strain Alg12, active compounds read low
# [26] = locus YOL006C, strain TOP1, active compounds read low
# [27] = locus YPL055C, strain LGE1, active compounds read low
# [28] = locus YPL241C, strain CIN2, active compounds read low
# [29] = locus YPR135W, strain CTF4, active compounds read low
structure (smiles),measurement,setting,value
O=C(CO/N=C\c1ccc(Cl)cc1Cl)NNC(=S)Nc1cc(Cl)ccc1Cl,normalized growth,"locus YAR019C, strain CDC15, active compounds read low",1
same,normalized growth,"locus YBL105C, strain PKC1, active compounds read low",0.992
same,normalized growth,"locus YBR135W, strain CKS1, active compounds read low",1
same,normalized growth,"locus YBR136W, strain MEC1, active compounds read low",1.01
same,normalized growth,"locus YBR160W, strain CDC28, active compounds read low",1
same,normalized growth,"locus YDL017W, strain CDC7, active compounds read low",1
same,normalized growth,"locus YDL028C, strain MPS1, active compounds read low",1
same,normalized growth,[1],0.978
same,normalized growth,"locus YDL108W, strain KIN28, active compounds read low",1.01
same,normalized growth,"locus YDL132W, strain cdc53, active compounds read low",1
same,normalized growth,"locus YDL214C, strain PRR2, active compounds read low",0.999
same,normalized growth,"locus YDR052C, strain DBF4, active compounds read low",1
same,normalized growth,"locus YDR054C, strain cdc34, active compounds read low",0.994
same,normalized growth,"locus YDR226W, strain ADK1, active compounds read low",0.994
same,normalized growth,"locus YDR477W, strain SNF1, active compounds read low",0.983
same,normalized growth,"locus YER123W, strain YCK3, active compounds read low",0.996
same,normalized growth,"locus YER133W, strain GLC7, active compounds read low",0.983
same,normalized growth,"locus YFL009W, strain cdc4, active compounds read low",0.996
same,normalized growth,"locus YFL029C, strain CAK1, active compounds read low",1.01
same,normalized growth,"locus YFR003C, strain YPI1, active compounds read low",0.997
same,normalized growth,"locus YFR019W, strain FAB1, active compounds read low",1
same,normalized growth,"locus YFR028C, strain CDC14, active compounds read low",0.994
same,normalized growth,"locus YGR040W, strain KSS1, active compounds read low",0.984
same,normalized growth,"locus YGR052W, strain FMP48, active compounds read low",1.02
same,normalized growth,"locus YGR092W, strain DBF2, active compounds read low",0.961
same,normalized growth,[2],1.01
same,normalized growth,"locus YHR079C, strain IRE1, active compounds read low",0.966
same,normalized growth,"locus YHR082C, strain KSP1, active compounds read low",1.14
same,normalized growth,"locus YHR205W, strain SCH9, active compounds read low",0.98
same,normalized growth,"locus YIL147C, strain SLN1, active compounds read low",1
same,normalized growth,"locus YJL095W, strain BCK1, active compounds read low",0.928
same,normalized growth,"locus YJL128C, strain PBS2, active compounds read low",0.992
same,normalized growth,"locus YJL157C, strain FAR1, active compounds read low",0.989
same,normalized growth,"locus YJR016C, strain ILV3, active compounds read low",1
same,normalized growth,"locus YJR066W, strain TOR1 (second series), active compounds read low",0.948
same,normalized growth,"locus YJR066W, strain TOR1, active compounds read low",1.15
same,normalized growth,"locus YKL048C, strain ELM1, active compounds read low",1
same,normalized growth,"locus YKL067W, strain YNK1, active compounds read low",1.03
same,normalized growth,"locus YKL101W, strain HSL1, active compounds read low",1
same,normalized growth,"locus YKL193C, strain SDS22, active compounds read low",1
same,normalized growth,"locus YKL203C, strain TOR2, active compounds read low",1.06
same,normalized growth,"locus YLR113W, strain HOG1, active compounds read low",1.01
same,normalized growth,"locus YLR133W, strain CKI1, active compounds read low",1.02
same,normalized growth,"locus YLR403W, strain SFP1, active compounds read low",0.97
same,normalized growth,"locus YML070W, strain DAK1, active compounds read low",0.995
same,normalized growth,"locus YMR001C, strain CDC5, active compounds read low",1
same,normalized growth,"locus YMR205C, strain PFK2 (second series), active compounds read low",1.01
same,normalized growth,"locus YMR277W, strain FCP1, active compounds read low",1
same,normalized growth,"locus YNL006W, strain LST8, active compounds read low",0.99
same,normalized growth,"locus YNL020C, strain ARK1, active compounds read low",1.01
same,normalized growth,"locus YNL161W, strain CBK1, active compounds read low",0.996
same,normalized growth,"locus YNL183C, strain NPR1, active compounds read low",1.09
same,normalized growth,"locus YNL207W, strain RIO2, active compounds read low",1.01
same,normalized growth,"locus YNL222W, strain SSU72, active compounds read low",0.993
same,normalized growth,"locus YNL307C, strain MCK1 (second series), active compounds read low",0.999
same,normalized growth,"locus YOL078W, strain AVO1, active compounds read low",1
same,normalized growth,"locus YOL136C, strain PFK27, active compounds read low",1.01
same,normalized growth,"locus YOR061W, strain CKA2, active compounds read low",1.02
same,normalized growth,"locus YOR119C, strain RIO1, active compounds read low",1.05
same,normalized growth,"locus YOR231W, strain MKK1, active compounds read low",1.05
same,normalized growth,"locus YOR329C, strain SCD5, active compounds read low",1.01
same,normalized growth,"locus YPL031C, strain PHO85, active compounds read low",0.995
same,normalized growth,"locus YPL153C, strain RAD53, active compounds read low",0.99
same,normalized growth,"locus YPL204W, strain HRR25, active compounds read low",0.991
same,normalized growth,"locus YPL209C, strain IPL1, active compounds read low",1
same,normalized growth,"locus YPL256C, strain CLN2, active compounds read low",1.02
same,normalized growth,"locus YPR025C, strain CCL1, active compounds read low",0.997
same,normalized growth,"locus YPR106W, strain ISR1, active compounds read low",0.992
same,normalized growth,"locus YPR111W, strain DBF20, active compounds read low",0.997
same,normalized growth,"strain NNK1, active compounds read low",0.997
same,normalized growth,"strain TSCII, active compounds read low",0.997
S=C(NCCCn1ccnc1)Nc1cc(Cl)ccc1Cl,normalized growth,[3],1.02
same,normalized growth,[4],0.987
same,normalized growth,"locus YCL061C, strain MRC1, active compounds read low",0.979
same,normalized growth,[1],0.963
same,normalized growth,[5],0.868 (active)
same,normalized growth,[6],1.01
same,normalized growth,[7],1.02
same,normalized growth,[8],0.982
same,normalized growth,[9],0.994
same,normalized growth,[2],0.745
same,normalized growth,[10],1.04
same,normalized growth,[11],1.01
same,normalized growth,[12],1
same,normalized growth,[13],0.979
same,normalized growth,[14],0.994
same,normalized growth,[15],0.973
same,normalized growth,[16],1.02
same,normalized growth,[17],0.839
same,normalized growth,[18],1.05
same,normalized growth,[19],1.01
same,normalized growth,[20],1
same,normalized growth,[21],1.01
same,normalized growth,[22],0.987
same,normalized growth,[23],0.971
same,normalized growth,[24],0.992
same,normalized growth,[25],1.01
same,normalized growth,[26],0.938
same,normalized growth,[27],1
same,normalized growth,[28],0.983
same,normalized growth,[29],0.754
Cc1ccc(Cl)cc1NC(=S)NCCO,normalized growth,[3],1.01
same,normalized growth,[4],1.01
same,normalized growth,[1],1.01
same,normalized growth,[5],0.996
same,normalized growth,[6],1
same,normalized growth,[7],1.02
same,normalized growth,[8],1.02
same,normalized growth,[9],0.999
same,normalized growth,[2],1.02
same,normalized growth,[10],1.01
same,normalized growth,[11],1.01
same,normalized growth,[12],0.993
same,normalized growth,[13],0.992
same,normalized growth,[14],1
same,normalized growth,[15],1.02
same,normalized growth,[16],1.01
same,normalized growth,[17],1
same,normalized growth,[18],1.01
same,normalized growth,[19],1.05
same,normalized growth,[20],1
same,normalized growth,[21],0.989
same,normalized growth,"locus YMR307W, strain GAS1, active compounds read low",0.95
same,normalized growth,"locus YNL128W, strain TEP1, active compounds read low",1.02
same,normalized growth,[22],1.01
same,normalized growth,[23],1.03
same,normalized growth,[24],1
same,normalized growth,[25],0.96
same,normalized growth,[26],1.03
same,normalized growth,[27],1.02
same,normalized growth,[28],1
same,normalized growth,[29],1.11
